Results filed as inconclusive are left out. Calls of active or inactive are those of the source. The call rests on the fitted dose curve; in most records, active means well fitted inhibition curve with a large enough effect; inconclusive means small, poorly fitted or top-dose-only effect; inactive means flat fitted curve, though single readings scatter.

Common to all, as to assay: qHTS profiling for inhibitors of Plasmodium falciparum proliferation (AID 504749); further: nearly all actives have a fitted effect of over 60% in size
Conditions in all cases: P. falciparum in erythrocytes, SYBR Green DNA, 72 h; series mostly up to 12.8 µM
A general note: qHTS replaces the single test concentration by a dilution series.

The subject of one test is C2A. Put shortly: (§1)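 Readout was DNA-dye fluorescence from lysed cultures, ex 485/em 535 nm. Parasitized red cells had grown 72 h with compound; data scaled between 0.29 uM artemisinin and DMSO wells and corrected using vehicle-only plates.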
A further test has as its system CP185. The method in brief:
as §1

Another test has as its system CP211. Put shortly:
as §1

A further test concerns CP217. Put shortly: as §1
A further test deals with CP250. The method in brief: as §1
The test system of the next test is CP252. Put shortly:
as §1

Another test relates to CP256. The method in brief:
as §1

The test system of a further test is CP291. Put shortly:
as §1

Another test has as its system CP305. The method in brief:
as §1

The subject of the next test is CP325. The method in brief:
as §1

The subject of a further test is CP329. Put shortly:
as §1

The test system of another test is CP335. The method in brief: as §1
A further test relates to Dd2. The method in brief:
as §1

Another test relates to ECU. Put shortly: as §1
The subject of a further test is HB3. Put shortly:
as §1

For the next test, the system named is N140. Put shortly: as §1
For another test, the system named is PC15. Put shortly:
as §1

A further test deals with PC49. Put shortly: as §1
The next test relates to SC27B. The method in brief: as §1
The next test concerns TAB113. Put shortly:
as §1
Potency means the concentration at half of the fitted maximal effect.

For `CN[C@@H]1[C@H](O[C@@H]2O[C@H](CO)[C@@H](N)[C@H](O)[C@@H]2O)O[C@H]2C[C@@H](N)[C@@H](O[C@H]3[C@@H](O)[C@H](O)[C@H](N)C[C@@H]3N)O[C@H]2[C@H]1O`, the Potency result in the test on C2A, with CP185, in the test with CP211, with CP217, in the test with CP250 and in the test on CP252 was “inactive” in each case. For the same molecule, the Potency result in the test on CP256, in the test with CP291, with CP305, with CP325, in the test with CP329 and in the test with CP335 was “inactive” each time. For the same molecule, the Potency entry in the test with Dd2, in the test on ECU, with HB3, with N140, in the test on PC15 and in the test with PC49 was “inactive” throughout. The Potency result in the test on SC27B and in the test on TAB113 was “inactive” each time.

As to `CN(C)[C@H]1C(=O)C(C(=O)NCN2CCCC2)=C(O)[C@]2(O)C(=O)C3=C(O)c4c(O)cccc4[C@@](C)(O)[C@H]3C[C@@H]12`, the Potency entry in the test with C2A, in the test with CP185, with CP211, in the test on CP217, in the test with CP250 and with CP252 was “inactive” throughout. The Potency entry with CP256, in the test with CP291, with CP305, with CP325, in the test on CP329 and in the test on CP335 was “inactive” each time. For the same molecule, the Potency result in the test with Dd2, in the test with ECU, in the test with HB3, in the test on N140, in the test on PC15 and in the test with PC49 was “inactive” throughout. For the same molecule, the Potency result in the test on SC27B and in the test on TAB113 was “inactive” throughout.

For `C/C=C\C(=O)N(CC)c1ccccc1C`, the Potency result in the test with C2A, in the test on CP185, with CP211, in the test with CP217, with CP250 and in the test on CP252 was “inactive” in each case. Moreover, the Potency result in the test on CP256, in the test on CP291, with CP305, with CP325, with CP329 and with CP335 was “inactive” each time. Moreover, the Potency result in the test with Dd2, with ECU, in the test with HB3, with N140, in the test on PC15 and with PC49 was “inactive” each time. The Potency result with SC27B and with TAB113 was “inactive” in each case.

Turning to `CC(C)(O/N=C(\C(=O)N[C@@H]1C(=O)N2C(C(=O)[O-])=C(C[n+]3ccccc3)CS[C@@H]12)c1csc(N)n1)C(=O)O`, the Potency entry in the test on C2A, in the test on CP185, in the test with CP211, in the test with CP217, with CP250 and in the test with CP252 was “inactive” each time. For the same molecule, the Potency entry with CP256, with CP291, in the test with CP305, in the test on CP325, in the test with CP329 and in the test on CP335 was “inactive” each time. Besides, the Potency entry in the test on Dd2, in the test with ECU, with HB3, in the test with N140, with PC15 and in the test on PC49 was “inactive” in each case. Further, the Potency result in the test on SC27B and in the test on TAB113 was “inactive” throughout.

Turning to `CCN(CC)CC#CCOC(=O)[C@@](O)(c1ccccc1)C1CCCCC1`, the Potency result in the test on CP250, in the test on CP252, with CP325, with HB3, in the test on N140 and in the test on SC27B was “inactive” each time. Moreover, the Potency result in the test with TAB113 was “inactive”. In addition, the Potency with ECU was 12600 nM (active).

Regarding `CCN(CC)CCC[C@H](C)Nc1ccnc2cc(Cl)ccc12`, the Potency was 3550 nM (active) in the test on C2A; 4470 nM (active) in the test on CP185; 6750 nM (active) with CP211; 3980 nM (active) in the test with CP250; 8910 nM (active) with CP256; 3380 nM (active) in the test with CP291. The Potency in the test with CP305 was 2690 nM (active); with CP325 it was 7570 nM (active); in the test on CP329, 15100 nM (active); in the test with CP335, 12000 nM (active); in the test on Dd2, 10000 nM (active); in the test with ECU, 2240 nM (active). Also, the Potency in the test on HB3 is 316 nM (active); in the test on N140, 11200 nM (active); in the test on PC15, 2510 nM (active).

Turning to `NC(N)=NC[C@@H]1COC2(CCCCC2)O1`, the Potency result with C2A, in the test with CP185, in the test on CP211, with CP217, in the test with CP250 and in the test on CP252 was “inactive” in each case. In addition, the Potency entry with CP256, with CP291, in the test with CP305, in the test with CP325, in the test with CP329 and in the test on CP335 was “inactive” each time. Also, the Potency entry in the test on Dd2, with ECU, with HB3, with N140, with PC15 and with PC49 was “inactive” each time. The Potency entry in the test with SC27B and with TAB113 was “inactive” each time.

On to `CO[C@H]1C[C@@H](O[C@@H]2[C@H](C)[C@H](O[C@@H]3O[C@@H](C)C[C@@H](N(C)C)[C@@H]3O)[C@H](C)C[C@]3(CO3)C(=O)[C@H](C)[C@H](O)[C@H](C)[C@H](C)OC(=O)[C@@H]2C)O[C@@H](C)[C@H]1O`, for which the Potency entry with C2A, in the test with CP185, in the test on CP211, with CP217, in the test on CP250 and in the test with CP252 was “inactive” in each case. Also, the Potency result in the test with CP256, with CP291, with CP305, in the test with CP325, in the test with CP329 and in the test on CP335 was “inactive” throughout. In addition, the Potency entry with Dd2, in the test with ECU, in the test on HB3, in the test on N140, with PC15 and in the test with PC49 was “inactive” each time. In addition, the Potency entry with SC27B and in the test with TAB113 was “inactive” each time.

As to `CCN(CC)CCC[C@H](C)Nc1c2ccc(Cl)cc2nc2ccc(OC)cc12`, the Potency in the test on C2A was 447 nM (active); with CP185, 708 nM (active); with CP211, 1510 nM (active); in the test on CP217 it was 794 nM (active); in the test with CP250, 447 nM (active); in the test with CP252 it was 794 nM (active). For the same molecule, the Potency with CP256 is 631 nM (active); in the test on CP291, 379 nM (active); with CP305 it was 379 nM (active); in the test on CP325, 426 nM (active); in the test with CP329, 1200 nM (active); in the test on CP335, 536 nM (active). Moreover, the Potency is 447 nM (active) in the test with Dd2; 447 nM (active) with ECU; 251 nM (active) in the test on HB3; 891 nM (active) with N140; 447 nM (active) in the test with PC15; 1580 nM (active) with PC49. The Potency is 1260 nM (active) with SC27B and 891 nM (active) in the test on TAB113.

Consider `CC(=O)Nc1c(I)c(C(=O)N[C@H]2[C@@H](O)[C@H](O)[C@H](CO)O[C@@H]2O)c(I)c(N(C)C(C)=O)c1I`, for which the Potency result in the test with C2A, in the test on CP185, in the test with CP211, with CP217, in the test with CP250 and in the test on CP252 was “inactive” in each case. In addition, the Potency result in the test with CP256, in the test on CP291, in the test on CP305, with CP325, in the test with CP329 and in the test with CP335 was “inactive” throughout. The Potency result with Dd2, with ECU, in the test with HB3, in the test on N140, in the test on PC15 and with PC49 was “inactive” in each case. Also, the Potency result with SC27B and in the test on TAB113 was “inactive” throughout.

As for `C[C@@H](CN(C)C)CN1c2ccccc2CCc2ccccc21`, the Potency result with C2A, in the test with CP185, in the test on CP217, with CP250, in the test on CP252 and with CP256 was “inactive” in each case. Further, the Potency entry in the test with CP291, in the test on CP305, with CP325, with CP329, with CP335 and in the test with ECU was “inactive” in each case. In addition, the Potency result in the test with HB3, in the test on PC15, in the test with PC49, in the test with SC27B and in the test on TAB113 was “inactive” in each case.
